Records with an inconclusive call do not appear. Values without a mark were called inactive. The source made the active and inactive calls. Unless noted, the call rests on the fitted dose curve.
Legend:
[1] = Cell Viability - BJ (AID 421); details: BJ fibroblast viability, qHTS;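 further: potency means the concentration at half of the fitted maximal effect; cells exposed to compound for 40 hours at 37 °C before readout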
Procedure, shortened: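 Normal human BJ foreskin fibroblasts, 1500/well in complete medium, treated 40 hr at 37 °C. Cellular ATP by CellTiter-Glo luminescence; normalized to DMSO and 100 uM tamoxifen, AC50 from Hill fit.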

[2] = Cell Viability - Jurkat (AID 426;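 active means dose-dependent loss of cell ATP signal giving a full or clear fitted curve, ranked by lower potency value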; further: potency means the concentration at half of the fitted maximal effect); details: qHTS
Procedure, shortened: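 Jurkat (clone E6-1, human T-cell leukemia) cells, 5000/well in complete medium, were exposed to compound for 40 hr at 37 °C. Viability was read as intracellular ATP by CellTiter-Glo luminescence; AC50 came from Hill fits of concentration-response data.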

[3] = Cell Viability - Hek293 (AID 427;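 active means compounds whose dose-response curve shows a full or clear partial loss of cell viability, called from curve shape rather than a numeric limit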;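 further: potency means the concentration at half of the fitted maximal effect; cells exposed to compound for 40 hours at 37 °C before reading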); details: qHTS
Procedure, shortened: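 HEK293 cells in complete medium were exposed to compound for 40 hr at 37 °C, then cellular ATP was read by CellTiter-Glo luminescence. Data were normalized to DMSO (basal) and 100 uM tamoxifen (100% inhibition), and AC50 came from Hill fits.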

[4] = Cell Viability - HepG2 (AID 433); details: qHTS;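 further: potency means the concentration at half of the fitted maximal effect; potency for ATP loss meaning cytotoxicity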
Procedure, shortened: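 Cytotoxicity read as ATP loss (CellTiter-Glo luminescence) after 40 hr compound exposure of HepG2, 1500 cells/well, 37 °C. AC50 by Hill equation; 0% set by DMSO, 100% inhibition by 100 uM tamoxifen.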

[5] = Cell Viability - MRC5 (AID 434); details: MRC5 lung fibroblast viability, qHTS;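 further: potency means the concentration at half of the fitted maximal effect; potency reflects cytotoxicity seen as loss of intracellular ATP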
Procedure, shortened: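 MRC5 normal human lung fibroblasts (1500/well) were treated with compounds for 40 hr at 37 °C in complete medium, and viable cells were measured as intracellular ATP by CellTiter-Glo luminescence. AC50 came from Hill fits, normalized to DMSO and 100 uM tamoxifen.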

[6] = biological target: Mitogen-activated protein kinase 10 (Mus musculus) (UniProt Q61831); assay: JNK3 AlphaScreen Assay (AID 530; active means well fitted curve in either direction with a large enough effect, not every such curve was filed as active;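 further: kinase came from lysate of stimulated human HepG2 cells; signal reports phosphorylation of biotinylated GST-cJun 1-79 at Ser73 with 10 µM ATP; on the % scale 0 is the no-effect control and ±100 the full control effect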); details: JNK3 lysate, c-Jun phosphorylation; series mostly up to 57.1 µM
Procedure, shortened: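 JNK3 came from HepG2 lysates pre-activated with IL-1beta and TNF-alpha and phosphorylated biotinylated GST-cJun (1-79) at 10 uM ATP, pH 7.6, room temperature. Compounds were titrated. AlphaScreen signal used anti-phospho-cJun (Ser73) antibody.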

[7] = Cell Viability - N2a (AID 540; active means well fitted curve in the direction sought with a large enough effect; an effect the other way counts as inactive or inconclusive; further: nearly all actives have a fitted effect of over 45% in size; further: potency means the concentration at half of the fitted maximal effect;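 on activity change, negative = cytotoxicity: plate controls were DMSO alone for no effect and tamoxifen control for full effect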); details: N2a mouse neuroblastoma cell viability; activity change, negative = cytotoxicity: at 92.2 µM (top of the series)
Procedure, shortened: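 Mouse neuroblastoma N2a cells (1500/well) were preincubated 5 hr at 37 °C, then exposed to compounds for 40 hr at 37 °C in complete medium. Viability was read as intracellular ATP by CellTiter-Glo luminescence; AC50 from Hill fits.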

[8] = Cell Viability - NIH 3T3 (AID 541; active means well fitted curve in the direction sought with a large enough effect; an effect the other way counts as inactive or inconclusive;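 further: plate controls were DMSO alone for no effect and tamoxifen positive control for full effect; nearly all actives have a fitted effect of over 25% in size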); details: NIH 3T3 cell viability, qHTS; activity change, negative = cytotoxicity: at 92.2 µM (top of the series)
Procedure, shortened: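 NIH 3T3 mouse embryo fibroblasts (1000 cells/well) were plated in complete medium and treated with compound for 40 hr at 37 °C. Viability was read as intracellular ATP by CellTiter-Glo luminescence; AC50 values came from Hill-equation fits of concentration-response data.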

[9] = Cell Viability - HUV-EC-C (AID 542; active means well fitted curve in the direction sought with a large enough effect; an effect the other way counts as inactive or inconclusive; further: nearly all actives have a fitted effect of over 35% in size; further: potency means the concentration at half of the fitted maximal effect; on activity change, negative = cytotoxicity: on the % scale 0 is the no-effect control and ±100 the full control effect); details: HUV-EC-C endothelial cell viability, qHTS; series mostly up to 92.2 µM
Procedure, shortened: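 HUV-EC-C normal human vascular endothelial cells, 1000 cells/well, pre-incubated 5 hr at 37 °C, then exposed to compounds for 40 hr at 37 °C in complete medium. Viability measured as intracellular ATP by CellTiter-Glo luminescence; AC50 from Hill fits.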

[10] = Cell Viability - SK-N-SH (AID 435); details: SK-N-SH neuroblastoma cell viability qHTS; further: potency means the concentration at half of the fitted maximal effect
Procedure, shortened: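 qHTS cytotoxicity: CellTiter-Glo ATP luminescence after 40 h compound exposure of human neuroblastoma SK-N-SH cells at 37 °C. AC50 derived by Hill-equation fitting, with DMSO as basal and 100 uM tamoxifen as full inhibition.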

Structure (SMILES) | Potency [1] | Potency [2] | Potency [3] | Potency [4] | Potency [5] [µM] | outcome [6] | activity change, negative = cytotoxicity [7] [%] | Potency [8] | Potency [9] | Potency [10] | Potency [7] | activity change, negative = cytotoxicity [8]
CC(C)CCOC(=O)/C=C/c1ccccc1 | > 92 µM | > 92 µM | > 92 µM | > 92 µM | > 92 | inactive | 1.5 | inactive | inactive |  |  | 
CCCCC(CC)CO (stereo not given) | > 92 µM | > 92 µM | > 92 µM | > 92 µM | > 92 |  | -1.19 | inactive | inactive | > 92 µM |  | 
CCOCC(=O)O | > 92 µM | > 92 µM | > 92 µM | > 92 µM | > 92 |  | -1.83 |  | inactive | > 92 µM |  | 
O=c1[nH][nH]c(=O)c2cc([N+](=O)[O-])ccc12 | > 92 µM | > 92 µM | > 92 µM | > 92 µM | > 92 | inactive | 11.9 | inactive | inactive |  |  | 
O=CNc1ccccc1 | > 92 µM | > 92 µM | > 92 µM | > 92 µM | > 92 | inactive | 5.69 | inactive | inactive |  |  | 
CC1=C(/C=C/C(C)=C/C=C/C(C)=C\C=O)C(C)(C)CCC1 | 24.4 µM (active) | 22.2 µM (active) | 51.9 µM (active) | 66.1 µM (active) |  | inactive |  |  | 31.6 µM (active) | 31.7 µM (active) | 25.1 µM (active) | -120% (active)
CC(=O)Nc1ccc(N)cc1 | > 92 µM | > 92 µM | > 92 µM | > 92 µM |  | inactive | 4.55 | inactive | inactive | > 92 µM |  | 
Nc1cc(Cl)c(N)c(Cl)c1 | > 92 µM | > 92 µM | > 92 µM | > 92 µM |  | inactive | -5.31 |  | inactive | > 92 µM |  | 
CCCCCCCN | > 92 µM | > 92 µM | > 92 µM | > 92 µM |  | inactive | -10.2 | inactive | inactive | > 92 µM |  | 
O=Cc1c(Cl)cccc1Cl | > 92 µM | > 92 µM | > 92 µM | > 92 µM |  | inactive | -16.5 |  | inactive | > 92 µM |  | 
OC/C(Br)=C(\Br)CO | > 92 µM | > 92 µM | > 92 µM | > 92 µM | > 92 | inactive | -4.76 |  | inactive |  |  | 
ClC/C=C/CCl | > 92 µM | > 92 µM | > 92 µM | > 92 µM |  | inactive | -2.88 | inactive | inactive |  |  | 
Cc1nc2ccc(Cl)cc2[nH]1 | > 92 µM | > 92 µM | > 92 µM | > 92 µM |  | inactive | -5.91 | inactive | inactive | > 92 µM |  | 
CCN(Cc1ccccc1)c1ccccc1 | > 92 µM | > 92 µM | > 92 µM | > 92 µM |  | inactive | 15.1 | inactive | inactive | > 92 µM |  | 
c1ccc(Oc2ccccc2)cc1 | > 92 µM | > 92 µM | > 92 µM | > 92 µM | > 92 | inactive | -0.0485 |  | inactive |  |  | 
C=C(C)C1CC=C(C)C(OC(C)=O)C1 (stereo not given) | > 92 µM | > 92 µM | > 92 µM | > 92 µM |  |  | -2.86 | inactive | inactive | > 92 µM |  | 
O=C(O)c1cccc([N+](=O)[O-])c1 | > 92 µM | > 92 µM | > 92 µM | > 92 µM |  |  | -0.379 |  | inactive | > 92 µM |  | 
CC(=O)c1ccc([N+](=O)[O-])cc1 | > 92 µM | > 92 µM | > 92 µM | > 92 µM |  | inactive | 0.428 | inactive | inactive | > 92 µM |  | 

Structure (SMILES) | Potency [1] | Potency [2] | Potency [3] | Potency [4] | Potency [5] [µM] | outcome [6] | activity change, negative = cytotoxicity [7] [%] | Potency [8] | Potency [9] | Potency [10] | Potency [7] | activity change, negative = cytotoxicity [8]
Cc1ccc(S(=O)(=O)NC2CCCCC2)cc1 | > 92 µM | > 92 µM | > 92 µM | > 92 µM | > 92 | inactive | -19.2 |  | inactive |  |  | 
CC(CCl)OC(C)CCl (stereo not given) | > 92 µM | > 92 µM | > 92 µM | > 92 µM |  | inactive | 2.8 | inactive | inactive | > 92 µM |  | 
CC(=O)C1(C)CC2=C(CCCC2(C)C)CC1C (stereo not given) | > 92 µM | > 92 µM | > 92 µM | > 92 µM |  |  | -8.12 | inactive | inactive |  |  | 
S=C([S-])NCCNC(=S)[S-].[Zn+2] | > 92 µM | > 92 µM | > 92 µM | > 92 µM |  | inactive | -5.49 | inactive | inactive | > 92 µM |  | 
CC1(N)CCC(C(C)(C)N)CC1 (stereo not given) | > 92 µM | > 92 µM | > 92 µM | > 92 µM |  | inactive | -2.82 | inactive | inactive | > 92 µM |  | 
C/C=C(/C)C#N | > 92 µM | > 92 µM | > 92 µM | > 92 µM |  | inactive | -3.64 | inactive | inactive | > 92 µM |  | 
CNC(=O)c1ccccc1 | > 92 µM | > 92 µM | > 92 µM | > 92 µM |  | inactive | -4.58 | inactive |  | > 92 µM |  | 
O=C(O)c1ccc(Cl)c(Cl)c1 | > 92 µM | > 92 µM | > 92 µM | > 92 µM |  | inactive | 1.1 | inactive |  | > 92 µM |  | 
Cc1ccc(Cl)cc1N | > 92 µM | > 92 µM | > 92 µM | > 92 µM |  |  | -10.6 | inactive | inactive | 47.5 µM |  | 
COC(=O)CCCC(=O)OC | > 92 µM | > 92 µM | > 92 µM | > 92 µM |  | inactive | 3.33 | inactive | inactive | > 92 µM |  | 
Cc1cc([N+](=O)[O-])ccc1N | > 92 µM | > 92 µM | > 92 µM | > 92 µM |  | inactive | -8.91 |  |  | > 92 µM |  | 
COc1ccccc1[N+](=O)[O-] | > 92 µM | > 92 µM | > 92 µM | > 92 µM |  | inactive | -25.3 | inactive | inactive | > 92 µM |  | 
CC(O)CC(C)O (stereo not given) | > 92 µM | > 92 µM | > 92 µM | > 92 µM | > 92 |  | -8.39 | inactive | inactive |  |  | 
O=Cc1ccccc1Cl | > 92 µM | > 92 µM | > 92 µM | > 92 µM | > 92 |  | -4.91 | inactive | inactive |  |  | 
C=C(C)C(=O)OCC(C)C | > 92 µM | > 92 µM | > 92 µM | > 92 µM |  | inactive | 1.04 | inactive | inactive | > 92 µM |  | 
O=[N+]([O-])c1cccc(C(F)(F)F)c1 | > 92 µM | > 92 µM | > 92 µM | > 92 µM |  | inactive | 4.54 | inactive | inactive | > 92 µM |  | 
CC(C)(O)CCC(C)(C)O | > 92 µM | > 92 µM | > 92 µM | > 92 µM |  |  | 3.94 | inactive | inactive | > 92 µM |  | 
